Ten compounds from publication PMC5540273 (PLoS ONE, 2017) can be followed below.

Among the test systems are MELK; MERTK; MET; MKK7; MKNK1; MKNK2.
What all share (details): concentration: 1 μM, replicates: in singlicate; n = 1
For the next experiment, the system named is T1, MEK5.
T1 construct: gene MAP2K5

The subject of a further experiment is T2, MEK6.
T2 construct: gene MAP2K6

Another experiment deals with T3, MINK.
T3 construct: gene MINK1

The subject of another experiment is T4, MLCK.
T4 construct: gene MYLK3

The structures appear in SMILES notation.
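Note: KINOMEscan kinase panel screen.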

Consider `O=C(Nc1cccc(-c2nn3ccccc3c2-c2ccnc(Nc3cccc(C(F)(F)F)c3)n2)c1)c1c(F)cccc1F` [GSK292658], for which the “%Inh” value with MEK5 is on record as 80%; with MEK6, 0%; with MELK, 0%; in the experiment with MERTK, 37%; with MET, 0%; with MINK, 2%. Also, the “%Inh” value in the experiment with MKK7 was 0%; with MKNK1 it was 0%; in the experiment on MKNK2, 1%; with MLCK, 0%.
Regarding `CN1CCN(Cc2cccc(-c3ccc4c(Nc5ccc(Oc6ccccc6)cc5)ccnc4c3)c2)CC1` [GW578342], the “%Inh” value amounted to 100% in the experiment with MEK5; 0% in the experiment with MEK6; 16% in the experiment on MELK; 0% with MERTK; 5% in the experiment on MET; 9% in the experiment on MINK. The “%Inh” value in the experiment on MKK7 turned out to be 7%; in the experiment with MKNK1, 8%; with MKNK2 it was 51%; in the experiment with MLCK it was 1%.
For `O=C(O)C(F)(F)F.O=C(O)C(F)(F)F.O=c1[nH]ccc2nc(N[C@@H]3CCCNC3)nc(Nc3ccc(S(=O)(=O)N4CCOCC4)cc3)c12` [GSK2177277], the “%Inh” value with MEK5 turned out to be 100%; with MEK6 it was 86%; in the experiment with MELK, 100%; with MERTK, 100%; with MET it was 90.2%; in the experiment with MINK it was 98.1%. The “%Inh” value with MKK7 is given as 81%; in the experiment with MKNK1, 7%; with MKNK2, 59%; with MLCK, 90.8%.
Turning to `Cc1cccc(Nc2nc(N[C@H]3CCNC3)ncc2C(N)=O)c1.Cl` [GSK2197149], the “%Inh” value in the experiment with MEK5 is on record as 99.8%; with MEK6 it was 50%; with MELK, 20%; in the experiment on MERTK, 37%; in the experiment on MET it was 0%; with MINK, 76%. Also, the “%Inh” value was found to be 4% in the experiment on MKK7, 0% with MKNK1, 51% with MKNK2 and 24% in the experiment with MLCK.
As to `C[C@@H](Oc1cc(-n2cnc3cc(-c4ccnc(NCCS(C)(=O)=O)c4)ccc32)sc1C(N)=O)c1ccccc1Cl` [GSK907232], the “%Inh” value came to 56% in the experiment on MEK5; 0% in the experiment on MEK6; 0% in the experiment with MELK; 90.9% in the experiment on MERTK; 36% in the experiment on MET; 1% in the experiment on MINK. The “%Inh” value stood at 0% in the experiment with MKK7, 0% with MKNK1, 7% in the experiment on MKNK2 and 0% in the experiment on MLCK.
For `O=C(Nc1ccccc1F)NC1CCN(c2ccnc(Nc3ccc(F)cc3)n2)CC1` [GSK1379800], the “%Inh” value in the experiment on MEK5 amounted to 13%; with MEK6, 0%; in the experiment with MELK it was 15%; with MERTK, 0%; with MET it was 0%; in the experiment on MINK, 0%. For the same compound, the “%Inh” value in the experiment with MKK7 turned out to be 17%; in the experiment with MKNK1, 0%; with MKNK2 it was 0%; with MLCK, 0%.
For `CN(C)S(=O)(=O)c1cc(-c2ccc3nccc(-c4cccc(S(N)(=O)=O)c4)c3c2)cnc1N` [GSK1669921], the “%Inh” value in the experiment with MEK5 is 56%; in the experiment on MEK6, 0%; in the experiment with MELK, 0%; in the experiment with MERTK, 33%; in the experiment on MET, 0%; with MINK, 19%. In addition, the “%Inh” value is 0% in the experiment with MKK7, 0% with MKNK1, 4% in the experiment with MKNK2 and 0% in the experiment on MLCK.
Take `CCn1c(-c2nonc2N)nc2c(C#CC(C)(C)O)nc(OC[C@H](N)c3ccccc3)cc21` [GSK943949]: the “%Inh” value in the experiment with MEK5 is on record as 0%; in the experiment with MEK6, 0%; in the experiment with MELK it was 63%; in the experiment on MERTK, 21%; with MET, 0%; in the experiment with MINK, 5%. Also, the “%Inh” value in the experiment on MKK7 is 0%; in the experiment with MKNK1, 5%; in the experiment with MKNK2, 0%; with MLCK, 34%.
With `COc1cc2c(cc1OCCN1CCNCC1)ncc1c3ccc(C#N)cc3[nH]c21`, the “%Inh” value in the experiment with MEK5 was 99.6%; in the experiment with MEK6, 0%; in the experiment with MELK, 35%; in the experiment on MERTK it was 0%; in the experiment on MET, 5%; in the experiment with MINK it was 86%. Moreover, the “%Inh” value in the experiment with MKK7 turned out to be 12%; with MKNK1, 100%; in the experiment on MKNK2, 99%; in the experiment on MLCK, 97.5%.
Consider `CC(C)c1nc(-c2cccc(NS(=O)(=O)c3c(F)cccc3F)c2F)c(-c2ccnc(Nc3ccc(N4CCOCC4)nc3)n2)s1` [GSK2008607], for which the “%Inh” value is on record as 99.9% in the experiment on MEK5; 59% in the experiment with MEK6; 81% in the experiment on MELK; 79% with MERTK; 85% in the experiment with MET; 60% in the experiment on MINK. In addition, the “%Inh” value is recorded as 0% with MKK7, 12% with MKNK1, 96% in the experiment with MKNK2 and 0% in the experiment with MLCK.
